Compound activity as filed in PubChem BioAssay.
TRHR agonist = activates the human TRH receptor | TRHR cells, calcium flux fluo-8, FDSS agonist mode | activation, % at 2 µM | 360,000 tested, 0.18% active | P34981
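Agonist-mode FDSS calcium read (Ex 480/Em 530, 1 s cycles) in 1536-well TRHR cells with fluo-8 dye, after 10-cycle baseline and 23 nL compound addition; TRH at EC20 (10 nM final) added afterwards for the enhancer phase.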
D1 ag = human D1 receptor agonism | HEK293 T-REx D1 cells, calcium flux, agonist mode | activation, % at 2 µM | 360,000 tested, 1% active
Target sequence (P21728 whole entry, looked up): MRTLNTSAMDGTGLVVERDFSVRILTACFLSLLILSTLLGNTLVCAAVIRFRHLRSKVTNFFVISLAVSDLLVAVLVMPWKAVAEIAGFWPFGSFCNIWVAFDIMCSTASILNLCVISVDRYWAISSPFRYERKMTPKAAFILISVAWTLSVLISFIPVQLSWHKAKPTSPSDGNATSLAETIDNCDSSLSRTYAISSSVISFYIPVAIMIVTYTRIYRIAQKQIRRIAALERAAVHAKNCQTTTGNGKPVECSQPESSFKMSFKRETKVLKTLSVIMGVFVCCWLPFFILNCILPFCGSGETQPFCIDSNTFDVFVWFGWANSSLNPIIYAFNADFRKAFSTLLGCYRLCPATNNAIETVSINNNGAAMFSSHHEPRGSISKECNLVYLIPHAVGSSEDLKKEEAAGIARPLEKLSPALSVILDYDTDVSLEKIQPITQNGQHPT
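Tetracycline-induced HEK293 TREx D1 cells, force-coupled to calcium signalling, were dye-loaded with a no-wash calcium kit. Compound was pin-added after a 10 s baseline. Fluorescence was read kinetically at 1 cycle/s for 180 s, with calcium rises flagged as agonism.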
GRP78 ERSR act = induces the endoplasmic reticulum stress response in human glioma cells; U87-MG GRP78 promoter luciferase reporter, 16 h; Potency, µM, most hits filed as activators; 420,000 tested, 0.02% active; AID 602332; active means well fitted activation curve with a large enough effect; further: series mostly up to about 76 µM; nearly all actives have a fitted effect of over 35% in size
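ERSR induction read as luciferase luminescence (Bright-Glo, 10 min at room temperature) in stably transfected human U87-MG glioma cells exposed to compounds for 16 h, using GRP78 as sensor.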
D1 potentiator = enhances dopamine response at the human D1 receptor | P21728 | HEK293 TREx D1 cells, calcium flux, dopamine EC20 potentiation | potentiation, % at 10 µM | 360,000 tested, 0.036% active | AID 504651; in the data active means potentiation above about 30%
TRHR PAM = allosterically enhances the human TRH receptor | 360,000 tested, 0.66% active | AID 493056 | TRHR cells, fluo-8 calcium fluorescence, EC20 TRH enhancement | enhancement, % at 2 µM; in the data active means enhancement above about 30%
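TRHR-expressing cells loaded with fluo-8 calcium dye were read kinetically (ex 480/em 530) during compound addition, then stimulated with an EC20 of TRH (10 nM final). Enhancement of the Gq-mediated intracellular calcium response was scored.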
D1 antag = antagonists of human D1 dopamine receptor; P21728; HEK293 TREx D1 cells, calcium flux, dopamine EC80; active compounds read low; activity change, negative = inhibition, % at 10 µM; 360,000 tested, 3.2% active; AID 504652; in the data active means activity change below about -30%
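Using tetracycline-induced force-coupled D1 Hek293 cells and a calcium dye, signals were followed for 180 s after compound, then for 180 s after EC80 dopamine, to detect inhibitors.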
Hits are given with their value; - = inactive; . = no result given; ! = a repeat was not active. The list is not random: actives were taken first. Their share in the collection is about 4%. Unless noted, no stated cut-off is given here; in the data, active means activation above about 30%; inactive means the rest.

SMILES | TRHR agonist | D1 ag | GRP78 ERSR act | D1 potentiator | TRHR PAM | D1 antag
CCOC(=O)N1N=C(c2ccc(OC)cc2)CC1(O)C(F)(F)F (stereo not given) | - | - | - | - | 32.3 | -
CCC1CN(Cc2cn[nH]c2-c2ccc(F)cc2)Cc2cc(OC)ccc2O1 (stereo not given) | . | . | - | . | . | .
Cc1nn(C2CCS(=O)(=O)C2)c(Cl)c1/C=C/C(=O)OCC(N)=O (stereo not given) | - | - | - | - | 33 | -
CCOC(=O)Cc1csc(NC(=O)CSc2ncnc3c2cnn3-c2ccccc2Cl)n1 | - | - | - | - | - | -78
Cn1cc(CN2CCN(Cc3ccc4c(c3)OCO4)CC2)c(-c2ccccc2F)n1 | - | - | - | - | - | -31
CCN1CCN(C(=O)c2cnn(-c3ncc4c(n3)-c3ccccc3CCC4)c2COC)CC1 | . | . | - | . | . | .
Cc1ccc(S(=O)(=O)/N=C2/NC(=O)/C(=C/c3cccnc3)S2)cc1 | - | - | - | - | - | -35
CCC12CN3CC(C)(CN(C1)C3c1c(C)n(C)c3ccccc13)C2=O (stereo not given) | - | - | - | - | - | -
O=C(COc1ccc([N+](=O)[O-])cc1)NC(C(=O)O)C(O)c1cccc([N+](=O)[O-])c1 (stereo not given) | - | - | - | - | - | -
CCOC(=O)c1c(C)n(-c2ccc(C)cc2)c2ccc(OCC(O)CNCCCO)cc12 (stereo not given) | - | - | - | - | - | -
O=C(COC(=O)CC1SC(N2CCCC2)=NC1=O)Nc1c(F)c(F)c(F)c(F)c1F (stereo not given) | - | - | - | - | - | -
CC(OC(=O)c1ccc(NC(=O)CC#N)cc1)C(=O)NCCC1=CCCCC1 (stereo not given) | - | - | - | - | - | -
CCOc1ccc(CCNC(=O)CN2C(=O)COc3ccc(S(=O)(=O)N4CCOCC4)cc32)cc1 | - | - | - | - | - | -69
Clc1ccc(-c2csc3ncnc(Sc4nnnn4C4CC4)c23)cc1 | . | . | - | . | . | .
CC(C)NC(=O)c1onc(CSc2ccccc2)c1C(=O)O | - | - | - | - | 31 | -
CCOC(=O)c1c(NC(=O)CSc2nc(-c3ccc(OC)cc3)cc(C(F)(F)F)n2)sc(C)c1C | - | - | - | - | - | -
COc1cc(NC(=O)COc2ccc(Cl)cc2)ccc1-c1cc2ccccc2oc1=O | - | - | - | - | - | -41
Cc1ccc(CC(=O)Nc2ccc([N+](=O)[O-])cc2C)cc1 | - | - | - | - | - | -41
CCC(COC)NC(=O)CCc1nnc(Cc2c[nH]c3ccccc23)o1 (stereo not given) | - | - | - | - | - | -
COc1ccc(NC(=O)c2ccc3c(c2)CCN3S(C)(=O)=O)cc1 | . | . | - | . | . | .
COc1ccccc1Cc1nc2ccccc2nc1SCC(=O)N1CCC(C)CC1 | - | - | - | - | - | -
CSc1ccc(CN(C)CC(=O)Nc2ccccc2Br)cc1 | - | - | - | - | - | -41.1
CC(CCc1ccc(O)cc1)NCCC(c1ccccc1)c1ccccc1 (stereo not given) | - | 87 | - | - | - | -
CN(C)S(=O)(=O)c1ccc(C(=O)OCn2nnc3ccccc3c2=O)cc1 | - | - | - | - | - | -
CCC1=C(OC(=O)N(CC)CC)N2C(=O)OC(=NCCOC)[C@]2(Cc2ccccc2)[C@H]2C1=CC[C@H]1C(=O)N(C)C(=O)[C@H]12 | - | - | - | - | - | -
SMILES | TRHR agonist | D1 ag | GRP78 ERSR act | D1 potentiator | TRHR PAM | D1 antag
O=C(Nc1ccc2c(c1)OCO2)C1CC(c2cccc(Br)c2)=NO1 (stereo not given) | - | - | - | - | - | -38
Cc1c(-c2nc(-c3ccccc3)no2)nnn1-c1ccc(F)c(Cl)c1 | - | - | - | - | - | -
CC1=Nc2cc(C(=O)NCCc3ccc(Cl)cc3)ccc2Sc2c(C)ccc(C)c21 | - | - | - | - | - | -
COc1ccc2c(c1)CCc1cnc(-n3ncc(C(=O)NCCCc4ccncc4)c3C)nc1-2 | . | . | - | . | . | .
CC(C)=CCC/C(C)=C/COc1c2ccoc2cc2oc(=O)ccc12 | - | 40 | - | - | - | -
O=C(CCc1nnc2ccc(NCc3ccco3)nn12)Nc1cccc(F)c1 | - | - | - | - | - | -
CC1(C)CC(NC(=O)C2CCC(=O)N(C3CC3)C2)CC(C)(C)C1 (stereo not given) | - | - | - | - | - | -
CC(CCc1ccccc1)NC(=O)CSc1n[nH]c(-c2ccccc2)n1 (stereo not given) | - | - | - | - | - | -
O=C(Nc1ccccc1)Nc1ccc(F)c([N+](=O)[O-])c1 | - | - | - | - | - | -48
COc1cc2c(cc1OC)[C@H](Cc1ccc(O)cc1)NCC2 | - | - | - | - | - | -
CC(C)N=C(NC#N)SCc1ccccc1F | - | - | - | - | - | -49
Cc1ccc(Nc2nnc(C3C(=O)N(C)C4(C)CC3c3cc(Br)ccc3O4)s2)cc1 (stereo not given) | - | 35.7 | - | - | - | -
CCc1ccccc1N(CC(=O)OC)S(C)(=O)=O | - | - | - | - | - | -
CC(C)(C)C1(O)CC(C(F)(F)F)=NN1C(=O)Cc1ccc([N+](=O)[O-])cc1 (stereo not given) | - | - | - | - | - | -34
S=C1NCN(CCc2ccccc2)CN1Cc1ccccc1 | - | 53.4 | - | - | - | -
COc1ccc(S(=O)(=O)c2c(O)c3ccc(C(=O)Nc4ccccc4Cl)cc3[nH]c2=O)cc1 | - | - | - | - | 32 | -
CC(C)=CCC/C(C)=C\CC/C(C)=C\CC/C(C)=C\CC1=C(C)C(=O)c2ccccc2C1=O | . | . | - | . | . | .
CC(=O)Nc1ccc(Nc2cc(C)nc3c(-c4ccccc4)c(C)nn23)cc1 | - | - | - | - | - | -30.1
COc1cc(CN2CCc3nnc(C(NS(C)(=O)=O)C(C)C)n3CC2)ccc1F (stereo not given) | . | . | - | . | . | .
Cc1ccc(S(=O)(=O)NCc2csc(C)n2)cc1 | - | - | - | - | - | -
CCOc1cc(C2NC(=O)c3c(sc4c3CCN(C)C4)N2)ccc1OC(=O)c1ccccc1Cl (stereo not given) | - | 35 | - | - | - | -
CCC1C/C(=C\c2cc(OC)c(OC)cc2OC)C(=O)/C(=C/c2cc(OC)c(OC)cc2OC)C1 (stereo not given) | - | - | - | - | - | -
CCN(Cc1cnn(C)c1)C(=O)c1ccc(OC2CCN(S(=O)(=O)N(C)C)CC2)cc1 | - | - | - | - | - | -42.2
O=C(NCc1cccnc1)c1cccc2c1C(=O)N(C1CCCCC1)C2 | - | - | - | - | - | -57.8
O=C(NCc1ccc(Cl)cc1)C1CCN(C(=O)c2cnn(-c3ccccc3)c2-n2cccc2)CC1 | - | - | - | - | - | -
Cc1ccc(S(=O)(=O)Nc2cccc(-c3ccc(N4CCCCC4)nn3)c2)s1 | - | - | - | - | - | -80
CC(C)Oc1ccc(C(=O)Nc2cc(S(=O)(=O)N3CCOCC3)ccc2N2CCOCC2)cc1 | - | - | - | - | - | -40
OCCN1CN=C(Nc2nc3ccccc3o2)NC1 | - | - | - | - | - | -42
CC1OC2(C)OC(=N)C1(C#N)C(C#N)(C#N)C2c1ccccc1 (stereo not given) | - | - | - | - | - | -35
CCOC(=O)c1nnn(CC(=O)NC(=O)Nc2ccccc2)c1C(=O)OCC | - | - | - | - | - | -
